# Measurements taken from PubChem BioAssay (EPA / NIEHS).
# Calls of active or inactive are those of the source. Rule for the calls: active = hit-call score of the fitted dose curve at least 0.9, where 1 is the maximum; inactive = score below 0.9.
# Read-out: UDP glucuronosyltransferase (UGT1A1), UGT1A1 (gene 54658)
# Test: LTEA_HepaRG_UGT1A1: Life Technologies and Expression Analysis (LTEA) Assay for UDP glucuronosyltransferase (UGT1A1) using HepaRG (AID 2283538)
# Conditions: mRNA level, 48 h; actives raise or lower the signal
# Summary of the method: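 mRNA induction or loss of UGT1A1, by TaqMan qRT-PCR, in duplicate HepaRG wells after 48 h exposure to half-log dilutions topping at 100 uM; DMSO (0.5%) served as baseline.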
SMILES,outcome,AC50
CCCCCOC(=O)COc1cc(N2C(=O)C3=C(CCCC3)C2=O)c(F)cc1Cl,inactive,–
CCSC(=O)N(CC(C)C)CC(C)C,inactive,–
CCC(C)OC(=O)N1CCCCC1CCO (stereo unspecified),–,34.2 µM (active)
CCCCCCC(C)OC(=O)COc1nc(F)c(Cl)c(N)c1Cl (stereo unspecified),inactive,–
CCCN(CCC)c1c([N+](=O)[O-])cc(C(F)(F)F)c(N)c1[N+](=O)[O-],–,6.48 µM (active)
COC(=O)c1ccccc1C(=O)O,inactive,–
O=C(O)C1(C(=O)Nc2ccc(Cl)cc2Cl)CC1,inactive,–
CCCCOC(=O)C(C)Oc1ccc(Oc2ccc(C(F)(F)F)cn2)cc1 (stereo unspecified),inactive,–
CCOC(=O)C(C)Oc1ccc(Oc2cnc3cc(Cl)ccc3n2)cc1 (stereo unspecified),inactive,–
CCCOC(=O)NCCCN(C)C,inactive,–
CC(C)(C)[C@@H](O)[C@@H](Cc1ccc(Cl)cc1)n1cncn1,–,6.98 µM (active)
COc1c(Cl)ccc(Cl)c1C(=O)O,inactive,–
C=CCOC(Cn1ccnc1)c1ccc(Cl)cc1Cl (stereo unspecified),–,77.5 µM (active)
CCCN(CCC)C(=O)SCC,inactive,–
CCCCOCCOCCOCc1cc2c(cc1CCC)OCO2,–,3.72 µM (active)
S=C([S-])NCCNC(=S)[S-].[Mn+2],–,2.75 µM (active)
CCCOC(=O)c1ccc(C(=O)OCCC)nc1,inactive,–
CCOC(=O)COc1cc(-n2ncc(C(F)(F)F)c(C)c2=O)c(F)cc1Cl,inactive,–
CCOC(=O)NCCOc1ccc(Oc2ccccc2)cc1,inactive,–
CCCCOC(=O)[C@@H](C)Oc1ccc(Oc2ccc(C(F)(F)F)cn2)cc1,inactive,–
Cc1nn(C)c(Oc2ccccc2)c1C=NOCc1ccc(C(=O)OC(C)(C)C)cc1,–,2.29 µM (active)
OB(O)O,inactive,–
CCOC(=O)C(C)Oc1ccc(Oc2nc3ccc(Cl)cc3o2)cc1 (stereo unspecified),inactive,–
COC(=O)CSc1cc(N=c2sc(=O)n3n2CCCC3)c(F)cc1Cl,–,41.4 µM (active)
CCNc1nc(N)nc(Cl)n1,–,1.03 µM (active)

# Read-out: UDP glucuronosyltransferase (UGT1A6), UGT1A6 (gene 54578)
# Test: LTEA_HepaRG_UGT1A6: Life Technologies and Expression Analysis (LTEA) Assay for UDP glucuronosyltransferase (UGT1A6) using HepaRG (AID 2283539)
# Conditions: mRNA level, 48 h; actives raise or lower the signal
# Summary of the method: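 Differentiated HepaRG cells, ~100,000/well, were exposed for 48 h in serum-free induction medium with 0.5% DMSO to 8-point half-log series topping at 100 uM, in duplicate. mRNA measured by Fluidigm TaqMan qRT-PCR, normalized to ACTB, GAPDH and POLR2A.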
SMILES,outcome,AC50
CCCCCOC(=O)COc1cc(N2C(=O)C3=C(CCCC3)C2=O)c(F)cc1Cl,inactive,–
CCSC(=O)N(CC(C)C)CC(C)C,inactive,–
CCC(C)OC(=O)N1CCCCC1CCO (stereo unspecified),inactive,–
CCCCCCC(C)OC(=O)COc1nc(F)c(Cl)c(N)c1Cl (stereo unspecified),inactive,–
CCCN(CCC)c1c([N+](=O)[O-])cc(C(F)(F)F)c(N)c1[N+](=O)[O-],inactive,–
COC(=O)c1ccccc1C(=O)O,inactive,–
O=C(O)C1(C(=O)Nc2ccc(Cl)cc2Cl)CC1,–,79.6 µM (active)
CCCCOC(=O)C(C)Oc1ccc(Oc2ccc(C(F)(F)F)cn2)cc1 (stereo unspecified),inactive,–
CCOC(=O)C(C)Oc1ccc(Oc2cnc3cc(Cl)ccc3n2)cc1 (stereo unspecified),inactive,–
CCCOC(=O)NCCCN(C)C,inactive,–
CC(C)(C)[C@@H](O)[C@@H](Cc1ccc(Cl)cc1)n1cncn1,inactive,–
COc1c(Cl)ccc(Cl)c1C(=O)O,inactive,–
C=CCOC(Cn1ccnc1)c1ccc(Cl)cc1Cl (stereo unspecified),–,72.4 µM (active)
CCCN(CCC)C(=O)SCC,inactive,–
CCCCOCCOCCOCc1cc2c(cc1CCC)OCO2,inactive,–
S=C([S-])NCCNC(=S)[S-].[Mn+2],–,3.64 µM (active)
CCCOC(=O)c1ccc(C(=O)OCCC)nc1,inactive,–
CCOC(=O)COc1cc(-n2ncc(C(F)(F)F)c(C)c2=O)c(F)cc1Cl,inactive,–
CCOC(=O)NCCOc1ccc(Oc2ccccc2)cc1,inactive,–
COC(=O)c1ccc(I)cc1S(=O)(=O)NC(=O)Nc1nc(C)nc(OC)n1,inactive,–
CCCCOC(=O)[C@@H](C)Oc1ccc(Oc2ccc(C(F)(F)F)cn2)cc1,inactive,–
Cc1nn(C)c(Oc2ccccc2)c1C=NOCc1ccc(C(=O)OC(C)(C)C)cc1,–,1.61 µM (active)
OB(O)O,inactive,–
CCOC(=O)C(C)Oc1ccc(Oc2nc3ccc(Cl)cc3o2)cc1 (stereo unspecified),inactive,–
COC(=O)CSc1cc(N=c2sc(=O)n3n2CCCC3)c(F)cc1Cl,inactive,–
CCNc1nc(N)nc(Cl)n1,inactive,–
